Screening data: PubChem, National Center for Advancing Translational Sciences (NCATS)
Pf growth 48h – Primary qHTS for delayed death inhibitors of the malarial parasite plastid, 48 hour incubation | P. falciparum luciferase growth in erythrocytes, 48 h | Potency, µM (top dose mostly 28.7 µM), hits mostly inhibitors | hit rate 5.9% among 310,000 | AID 504832, 2011
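First compound was added to culture medium, then infected red cells at 0.1% parasitemia and 2% hematocrit (final). After incubation at 37 C under 5% CO2, luciferase detection reagent was dispensed and light output recorded.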
Shiga toxin inh – A qHTS for Small Molecule Inhibitors of Shiga Toxin | Vero cells, Shiga toxin protein synthesis inhibition reporter | inhibition, % at 38.7 µM | hit rate 9.2% among 290,000; in the data active means inhibition mostly above about 28%, no sharp cut-off; inactive means mostly below about 43%
Cycloheximide cs – Cycloheximide Counterscreen for Small Molecule Inhibitors of Shiga Toxin. hit rate 12% among 300,000. max response, %. cell reporter, cycloheximide protein synthesis inhibition counterscreen; in the data active means max response mostly above about 13%, no sharp cut-off; inactive means mostly below about 14%; further: read at 38.3 µM for the half of the compounds with a filed dose
Pf growth 96h – Primary qHTS for delayed death inhibitors of the malarial parasite plastid, 96 hour incubation; P. falciparum luciferase reporter growth, 96 h; Potency, µM (series often up to 28.7 µM), usual class: inhibitors; hit rate 6.9% among 320,000; AID 504834, 2011
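Parasite growth measured via integrated firefly luciferase reporter in P. falciparum. Infected erythrocytes at 2% hematocrit, 0.05% parasitemia final were treated 96 hours at 37 C under 5% CO2, and luminescence was read.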
SARS PLP yeast – qHTS of Yeast-based Assay for SARS-CoV PLP; S. cerevisiae expressing SARS-CoV PLpro, growth rescue; Potency, µM (doses to about 32.9 µM), usual class: activators; hit rate 0.19% among 330,000; calls by dose curve; further: nearly all actives have a fitted effect of over 55% in size
NS1 function inh – qHTS Assay for Inhibitors of Influenza NS1 Protein Function. Potency, µM (doses to about 46.1 µM). hit rate 0.4% among 270,000; calls by dose curve; further: actives are rising curves; nearly all actives have a fitted effect of over 50% in size
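In this qHTS, NS1 from influenza A is expressed in budding yeast, where it slows growth. Cells are switched from glucose to 2% galactose medium (pH 6.0, -URA), treated with compound, and growth recovery is read at OD600.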
Each line names hits and unclear results; the compound was inactive in the other large screens. A selection: hits, their analogues and other compounds. The true share with any hit is near 21%. Unless noted, the call rests on the fitted dose curve; in most records, active means well fitted inhibition curve with a large enough effect; inconclusive means small, poorly fitted or top-dose-only effect, or another doubt; inactive means no such curve, though single readings can be large or run the other way.

CC(=O)n1cc([C@H]2C=C(C(=O)N3CCN(Cc4ccccc4)CC3)O[C@@H](OCc3ccc(CO)cc3)C2)c2ccccc21	Pf growth 48h inconclusive, Pf growth 96h 2.9µM
O=S(=O)(Cc1ccccc1)Nc1ccc(Br)cn1	Pf growth 96h inconclusive
Cc1ccc(-c2cc(NC(=O)c3ccccc3[N+](=O)[O-])n[nH]2)cc1	Shiga toxin inh 68, Cycloheximide cs 13, Pf growth 96h inconclusive
O=C(c1ccsc1)N1CCCC(Nc2cccc(F)c2)C1 (stereo not given)	none
CCOc1ccccc1NC(=S)N(CCCN1CCOCC1)Cc1cn(C)c2ccccc12	Pf growth 48h 11.7µM, Pf growth 96h inconclusive
Cc1nc(SCc2ccc(OCCC(C)C)cc2)n[nH]1	Shiga toxin inh 154, Cycloheximide cs 49
Cc1onc(-c2ccccc2)c1-c1csc(N/N=C/c2ccccc2Cl)n1	none
CC(C)N1CCN(Cc2ccsc2)CC1CCO (stereo not given)	none
COc1ccc(CNC(=O)Cc2cccs2)cc1OC	Cycloheximide cs 28
Cc1ccc(S(=O)(=O)N2C(=O)CCC2C(=O)O/N=C(\N)c2ccccc2)cc1 (stereo not given)	Pf growth 48h inconclusive
COc1ccc(C2C(C#N)=C(N)N(c3cccnc3)C3=C2C(=O)CCC3)cc1Cn1cc([N+](=O)[O-])cn1 (stereo not given)	Pf growth 48h inconclusive, Pf growth 96h inconclusive
Fc1ccccc1NC(=S)NCCc1ccc(Cl)cc1	Pf growth 48h inconclusive, Shiga toxin inh 73.9, Cycloheximide cs 53.5, Pf growth 96h inconclusive
COC(=O)/C=C/c1ccc(-n2ccnc2)cc1	Shiga toxin inh 38.3, Cycloheximide cs 39.7 (no result: NS1 function inh)
COc1nccnc1NS(=O)(=O)c1ccc(NCc2ccccc2O)cc1	none
CCN1CCN(c2oc(-c3ccc(OC)cc3)nc2C#N)CC1	none (no result: Pf growth 48h, Shiga toxin inh, Cycloheximide cs, Pf growth 96h, SARS PLP yeast)
O=C(NCCN1CCOCC1)c1cc(-c2cccc(Cl)c2)on1	Pf growth 96h inconclusive
O=C(NCCOc1ccccc1Cl)c1ccc2c(c1)S(=O)(=O)c1cc(Cl)ccc1C2=O	none (no result: Pf growth 48h, Shiga toxin inh, Cycloheximide cs, Pf growth 96h, NS1 function inh)
CCC1(C)Cc2ccccc2-c2[nH][nH]c(=O)c21 (stereo not given)	Pf growth 96h inconclusive (no result: NS1 function inh)
O=C(/C=C/c1ccc2c(c1)OCO2)NCCSCc1cccc(Cl)c1	Cycloheximide cs 21
Clc1ccc(-n2nnnc2-c2cnc3ccccc3c2-c2ccccc2)cc1	Pf growth 48h 5.22µM, Pf growth 96h 10.4µM
CCC(C)c1ccccc1N1CC(C(=O)N2CCN(S(=O)(=O)c3ccccc3Br)CC2)CC1=O (stereo not given)	Pf growth 48h inconclusive, Pf growth 96h 12µM (no result: Shiga toxin inh, Cycloheximide cs, NS1 function inh)
Cc1nc2ncnn2c(C)c1CCC(=O)NC(C)CCc1ccco1 (stereo not given)	Pf growth 96h 12µM, NS1 function inh inconclusive
Cc1ccc(C#N)c(SCC(=O)Nc2nccs2)n1	Shiga toxin inh 68.3, Cycloheximide cs 52.6
Cc1ccc(NC(=O)c2cc3ccccc3oc2=N)cc1	Shiga toxin inh 147, Cycloheximide cs 77
O=C(CNc1ccc2ccccc2c1)N/N=C/c1ccc([N+](=O)[O-])o1	Pf growth 48h 9.28µM, Pf growth 96h 3.29µM
O=C(Nc1ccc(N2CCOCC2)cc1)c1ccc(Br)o1	Shiga toxin inh 79.0, Cycloheximide cs 28.0
CCCCC(Sc1nc(N)c(NC(=O)c2ccc(OC)cc2)c(=O)[nH]1)C(=O)O (stereo not given)	none (no result: NS1 function inh)
CC(C)CCNC(=O)c1ccc(NC(=O)C2=CSCCO2)cc1	Shiga toxin inh 59, Cycloheximide cs 24
COc1ccc(C(C(=O)NC(C)(C)C)N(C(=O)CNC(=O)c2cccs2)c2ccc(C(C)C)cc2)cc1OC (stereo not given)	Pf growth 48h 12µM, Pf growth 96h 8.3µM, NS1 function inh inconclusive
CCn1c(SCC(=O)NCc2ccco2)nnc1C1CCCC1	none
COc1ccc(C(C)=O)cc1CSc1nncn1-c1ccccc1	Pf growth 96h inconclusive
NCCNC(=O)c1c(NC(=O)c2ccccc2)sc2c1CCCC2	Pf growth 48h inconclusive, Cycloheximide cs 24, Pf growth 96h inconclusive
Cc1ccc2c(O)c(C)c(=O)[nH]c2n1	none
